Data on twelve compounds can be found in PubChem BioAssay (EPA / NIEHS).

Inconclusive results are not listed. The source made the active and inactive calls. How the source made its calls: active means hit-call score of the fitted dose curve at least 0.9, where 1 is the maximum; inconclusive means response in the unintended direction; inactive means score below 0.9.

What is called AC50 is the concentration giving half of the maximal activity seen.

This test deals with rat Serotonin, 5-Hydroxytryptamine Receptor (5HT), Non-Selective Binding, Htr1a (gene 24473) (UniProt P19327). Put plainly: NVS_GPCR_r5HT_NonSelective: NovaScreen (NVS) G Protein-Coupled Receptor Assay for rat Serotonin, 5-Hydroxytryptamine Receptor (5HT), Non-Selective Binding (AID 2283295). As to the method: NVS_GPCR_r5HT_NonSelective is a biochemical, single-readout assay that uses extracted gene-proteins from Rat cortical membranes in a tissue-based cell-free assay. Measurements were taken 1 hour after chemical dosing in a 48-well plate.NVS_GPCR_r5HT_NonSelective is one of one assay component(s) measured or calculated from the NVS_GPCR_r5HT_NonSelective assay. It is designed to make measurements of radioligand binding, a form of binding reporter, as detected with scintillation counting signals by Filter-based radiodetection technology.Data from the assay component NVS_GPCR_r5HT_NonSelective was analyzed into 1 assay endpoint. This assay endpoint, NVS_GPCR_r5HT_NonSelective, was analyzed in the positive analysis fitting direction relative to DMSO as the negative control and baseline of activity. Using a type of binding reporter, loss-of-signal activity can be used to understand changes in the binding as they relate to the gene Htr1a. Furthermore, this assay endpoint can be referred to as a primary readout, because the performed assay has only produced 1 assay endpoint. To generalize the intended target to other relatable targets, this assay endpoint is annotated to the gpcr intended target family, where the subfamily is rhodopsin-like receptor.
Sequence of rat Serotonin, 5-Hydroxytryptamine Receptor (5HT), Non-Selective Binding, Htr1a (gene 24473) (P19327 whole entry, looked up): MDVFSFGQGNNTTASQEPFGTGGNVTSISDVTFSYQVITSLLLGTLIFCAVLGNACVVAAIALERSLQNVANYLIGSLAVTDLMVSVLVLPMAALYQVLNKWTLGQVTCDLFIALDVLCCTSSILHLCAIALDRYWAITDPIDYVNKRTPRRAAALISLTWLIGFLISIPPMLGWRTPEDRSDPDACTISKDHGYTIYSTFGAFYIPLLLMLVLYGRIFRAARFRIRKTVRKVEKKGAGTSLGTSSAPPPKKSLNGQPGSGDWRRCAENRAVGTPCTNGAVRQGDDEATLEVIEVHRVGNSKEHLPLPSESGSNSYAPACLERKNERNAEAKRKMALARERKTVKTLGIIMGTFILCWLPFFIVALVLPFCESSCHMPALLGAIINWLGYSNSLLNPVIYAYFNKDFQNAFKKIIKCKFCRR
Binding assays used specific radioligands (tritiated, iodinated) with non-radioactive competitive displacement ligands in agonist or antagonist protocols (as indicated) and various reference compounds and inhibitors to titrate specific binding to receptors and transporters. Most enzyme assays (CYPs, kinases, phosphatases, proteases, HDACs) used recombinant protein and specific substrates (fluorescence mostly, some colorimetric and radioactive) and inhibitors, followed by a biochemical separation of substrate and product. All assays for the biochemical HTS were initially run in duplicate at a single concentration (10 uM for CYP450 assays and 25 uM for all others). […] Each assay was run with positive and negative controls, and concurrent controls on every plate. The follow-up (secondary) screen tested active chemical-pairs in concentration series, as well as a few additional assays not tested in the primary screen, some selected negative inactives, and several cases re-run in the concentration series for confirmatory purposes.
As to `NCc1cccc(C2CCN(C(=O)c3ccc(C#Cc4ccccc4F)o3)CC2)c1`, the concentration at half-maximal activity (AC50) is 14.8 µM (active).

As for `CCN(Cc1cccnc1)C(=O)c1cccc(Cl)c1[C@]1(C)C(=O)N(Cc2ccc(OC)cc2OC)c2ccc(Cl)cc21`, the half-maximal activity concentration (AC50) was 17.4 µM (active).

As for `CN(C)c1ccc(C(=C2C=CC(=[N+](C)C)C=C2)c2ccc(N(C)C)cc2)cc1`, the half-maximal activity concentration (AC50) is 25 µM (active).

On to `COc1ccc2cc(S(=O)(=O)N[C@H](CC(=O)N[C@H](Cc3ccc(CN4[C@H](C)CCC[C@@H]4C)cc3)C(=O)N(C)C(C)C)c3ccc4c(c3)OCO4)ccc2c1`, for which the outcome was inactive.

For the compound `CCOC(=O)O[C@H](C)OC(=O)c1ccc2c(c1)cc(C(=O)NC1CCN(C(C)C)CC1)n2Cc1cc(-c2ccc(Cl)s2)on1`, the AC50 was 11.1 µM (active).

Regarding `CCN(CC)C(=O)c1cc(S(=O)(=O)Cc2ccccc2)c(N2CCC(c3ccccc3)CC2)cc1N(CC)CCN(C)C`, the half-maximal activity concentration (AC50) is 11.3 µM (active).

`Cc1cc2c(cc1C(F)(F)F)N(C(=O)Nc1ccc(Oc3cccnc3C)nc1)CC2`: the half-maximal activity concentration (AC50) was 0.43 µM (active).

On to `O=C1c2ccccc2C(=O)N1CCc1noc(-c2ccc(CN3CCCCCC3)s2)n1`, for which the outcome was inactive.

On to `CN(C)C(=O)C1(N2CCCCC2)CCN(CC[C@@]2(c3ccc(Cl)c(Cl)c3)CN(C(=O)c3ccccc3)CCO2)CC1`, for which the concentration at half-maximal activity (AC50) is 1.71 µM (active).

With `COc1cc(C(=O)NC2CCN(C)CC2)ccc1Nc1ncc2c(n1)N(C1CCCC1)CC(F)(F)C(=O)N2C`, the compound was classed as inactive.

Regarding `COc1cccc([C@H](O)C2CCN(CCc3ccc(F)cc3)CC2)c1OC`, the concentration at half-maximal activity (AC50) was 5.58 µM (active).

Turning to `Cc1occc1C(=O)Nc1ccc(C(=O)N2CCC(F)(F)/C(=C\C(=O)N3CCC(N4CCCCC4)CC3)c3ccccc32)cc1`, the call was inactive.
